{"source": "PubChem BioAssay AID488857", "about": "(Sanford-Burnham Center for Chemical Genomics, 2010)", "note": "The whole screen tested about 1,400 compounds, of which about 560 (40%) were called active. The set was probably picked from earlier hits. This is one part of the list. Unmarked numbers belong to inactive results.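 How the source made its calls: active means mean inhibition over duplicate tests at 10 µM above 50%; inactive means the rest.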", "data": [{"experiment": "ASC/caspase-1 reporter retest in S. cerevisiae at one dose, specificity check for NALP1 project (AID 488857)", "conditions": "S. cerevisiae ASC/Caspase-1, beta-galactosidase luminescence, 24 h; at 10 µM; hits give high values", "values": [{"smiles": "Cc1cc(N2CCOCC2)n2ncc(-c3ccccc3)c2n1", "inhibition": "71.5% (active)"}, {"smiles": "CCOc1nc(-c2ccccc2Cl)ccc1C#N", "inhibition": "45.4%"}, {"smiles": "O=C1CN(c2nnnn2-c2ccccc2)CCN1", "inhibition": "40.9%"}, {"smiles": "Nc1ccc(Oc2cccc(Oc3ccc(N)cc3)c2)cc1", "inhibition": "48%"}, {"smiles": "CCOc1ccc(NC2=C(OC)C(=O)c3ccccc3C2=O)cc1", "inhibition": "44.1%"}, {"smiles": "NNC(=S)NCc1cccnc1", "inhibition": "37.2%"}, {"smiles": "COc1ccc(CCn2c(C(C)C)nc3c(c(=O)c4ccccc4n3C)c2=O)cc1", "inhibition": "28%"}, {"smiles": "Cc1sc(NC(=O)c2ccco2)nc1-c1ccccc1", "inhibition": "79% (active)"}, {"smiles": "C=CCc1cc(Cl)ccc1OCCOCCNCCOC", "inhibition": "50.9% (active)"}, {"smiles": "O=C1/C(=C/c2ccccc2)CCCc2ccccc21", "inhibition": "72.1% (active)"}, {"smiles": "O=C(CCN1C(=O)c2ccccc2C1=O)N1CCN(C2c3ccccc3-c3ccccc32)CC1", "inhibition": "18.1%"}, {"smiles": "CCCNC(=O)c1nnsc1S(=O)(=O)c1ccc(Cl)cc1", "inhibition": "91% (active)"}, {"smiles": "O=C(NCCc1csc(-c2ccccc2)n1)c1ccc(Br)o1", "inhibition": "62.4% (active)"}, {"smiles": "O=C(NC1=NCCS1)c1ccc(Cl)s1", "inhibition": "53% (active)"}, {"smiles": "COc1ccc(OCC#CCNC(C)(C)C)cc1", "inhibition": "30.3%"}, {"smiles": "O=S(=O)(Nc1ccc(-n2cccc2)cc1)c1ccc(Cl)cc1Cl", "inhibition": "37.6%"}, {"smiles": "COc1ccc(-c2nc3c(c(=O)[nH]c(=O)n3Cc3ccccc3)n2C)cc1", "inhibition": "41%"}, {"smiles": "CCOC(=O)COc1ccc2ccccc2c1/C=C/[N+](=O)[O-]", "inhibition": "99.9% (active)"}, {"smiles": "Cc1cc(Cl)c(OCCCN2CCCCC2)c(Br)c1", "inhibition": "24.1%"}, {"smiles": "OCCCN=c1cc(-c2ccccc2)oc2ccc(Cl)cc12", "inhibition": "49.8%"}, {"smiles": "Clc1ccc2oc3c(Cl)ncnc3c2c1", "inhibition": "29.9%"}, {"smiles": "O=S(=O)(Nc1ccncc1Cl)c1ccccc1", "inhibition": "25.1%"}, {"smiles": "O=C(Nc1nc(-c2ccccn2)cs1)c1ccc(Cl)s1", "inhibition": "46.2%"}, {"smiles": "Cc1onc(-c2ccccc2Cl)c1C(=O)N1C=CC(C(F)(F)F)=NCC1", "inhibition": "77.5% (active)"}, {"smiles": "COc1ccc(CCNCc2ccc(OCc3ccccc3)cc2)cc1", "inhibition": "80.8% (active)"}, {"smiles": "CCOCC(O)CNC(=O)c1ccc(OC2CCN(C(=O)c3cccnc3)CC2)cc1", "note": "(centres undefined)", "inhibition": "29.2%"}, {"smiles": "Clc1ccc(OCCOCCN2CCc3ccccc3C2)c(Cl)c1", "inhibition": "58.2% (active)"}, {"smiles": "COC1=C(N)C(=O)c2nc(-c3nc(C(=O)O)c(C)c(-c4ccc(OC)c(OC)c4O)c3N)ccc2C1=O", "inhibition": "29.4%"}, {"smiles": "Cc1cc(Cl)c(OCCCCN2CCOCC2)c(Br)c1", "inhibition": "30.6%"}, {"smiles": "COc1ccc(N2C(=O)C3[C@@H](C2=O)C2(Cl)C(Cl)=C(Cl)C3(Cl)C2(OC)OC)cc1", "note": "(some centres undefined)", "inhibition": "50.2% (active)"}, {"smiles": "CCOC(=O)c1[nH]c2ccc(Br)cc2c1NC(=O)CCN1CCC(C)CC1", "inhibition": "40%"}, {"smiles": "CN1CCC(Oc2ccc(Sc3ccccc3)cc2)CC1", "inhibition": "40.5%"}, {"smiles": "Cc1[nH]n(-c2ccccc2)c(=O)c1C(C[N+](=O)[O-])c1ccc(Br)cc1", "note": "(centres undefined)", "inhibition": "79% (active)"}, {"smiles": "Cc1ccc(C(=O)c2c(NC(=O)c3ccncc3)sc3c2CCCC3)cc1", "inhibition": "58.1% (active)"}, {"smiles": "CN(C)C(=N)c1n[nH]nc1SCc1ccccc1", "inhibition": "27.9%"}, {"smiles": "CCOC(=O)c1c(C)[nH]c2c1-c1ccccc1C(=O)C2=O", "inhibition": "26.6%"}, {"smiles": "COc1ccc(C2NCCc3c2[nH]c2ccccc32)cc1CSc1nc2ccccc2s1", "note": "(centres undefined)", "inhibition": "50% (active)"}, {"smiles": "CCOC(=O)/C=C/C(=O)Nc1nccs1", "inhibition": "47.1%"}, {"smiles": "CCN(CC)c1ccc(N=Cc2ccc([N+](=O)[O-])o2)cc1", "inhibition": "69.8% (active)"}, {"smiles": "CCOC(=O)c1ccc(NC(=O)CC2Sc3ncnn3C2=O)cc1", "note": "(centres undefined)", "inhibition": "64.7% (active)"}, {"smiles": "Cc1cc(NC(=O)/C=C/c2ccccc2Cl)no1", "inhibition": "51.1% (active)"}, {"smiles": "Cc1ccc(C(C[N+](=O)[O-])c2c(N)n(C)c(=O)n(C)c2=O)cc1", "note": "(centres undefined)", "inhibition": "98.2% (active)"}, {"smiles": "CC(CC(=O)Nc1cccc(Cl)c1)c1ccccc1", "note": "(centres undefined)", "inhibition": "50% (active)"}, {"smiles": "COC(=O)c1ccc(C(=O)OC)c(NC(=O)COC(=O)C2CCCCC2)c1", "inhibition": "35.8%"}, {"smiles": "CCCCNCCOCCOc1ccc(Cl)cc1Br", "inhibition": "49%"}, {"smiles": "CCC1(CC)Cc2ccccc2C(Nc2c(C)n(C)n(-c3ccccc3)c2=O)=N1", "inhibition": "18.9%"}, {"smiles": "CCCCCCCCCCCCCCCCn1cc[n+](C)c1", "inhibition": "89.7% (active)"}, {"smiles": "CN1CCN(C2=C(Cl)C(=O)C(c3cnc(N4CCCCC4)s3)=C(Cl)C2=O)CC1", "inhibition": "41.3%"}, {"smiles": "CCN(CC)S(=O)(=O)c1cccc(C(=O)Oc2cccc(NC(=O)c3cccs3)c2)c1", "inhibition": "35.9%"}, {"smiles": "Cn1c(N)c(C(=O)COC(=O)C2(c3ccc(Cl)cc3)CCCC2)c(=O)n(C)c1=O", "inhibition": "26.6%"}, {"smiles": "Cc1cc(C)cc(NS(=O)(=O)c2ccc(NC(=S)Nc3ccccc3)cc2)c1", "inhibition": "23.9%"}, {"smiles": "Cc1cs/c(=N\\N=C\\c2ccccc2)n1Cc1ccco1", "inhibition": "54.1% (active)"}, {"smiles": "O=C(COC(=O)/C=C/c1cccs1)Nc1nc(-c2ccccc2)cs1", "inhibition": "13.3%"}, {"smiles": "OCCNc1c2ccccc2nc2c(F)c(F)c(F)c(F)c12", "inhibition": "23.1%"}, {"smiles": "CN1c2ccccc2-c2nc3ccccc3n2C1c1cccs1", "note": "(centres undefined)", "inhibition": "62.9% (active)"}, {"smiles": "N/C(Cc1cccs1)=N\\OC(=O)COc1ccccc1Cl", "inhibition": "59.1% (active)"}, {"smiles": "Cc1ccc2c(c1)c1c3n2CCCNC3CCC1", "note": "(centres undefined)", "inhibition": "33%"}, {"smiles": "CC(C)c1ccc(-c2c(C#N)c(N)nc3c2CCCCC3)cc1", "inhibition": "23.8%"}, {"smiles": "COc1ccc(C(=O)Nc2ccc(S(=O)(=O)Nc3nccc(C)n3)cc2)cc1OC", "inhibition": "35.9%"}, {"smiles": "C=CCNc1oc(COc2ccc(C)cc2)nc1C#N", "inhibition": "56.6% (active)"}, {"smiles": "O=C(c1ccc(F)cc1)c1cn(Cc2ccc(F)cc2)c2cc3c(cc2c1=O)OCCO3", "inhibition": "44.1%"}, {"smiles": "C/C(=N/Nc1ccc([N+](=O)[O-])cc1)c1ccc(C)cc1C", "inhibition": "50.2% (active)"}, {"smiles": "NC(=O)C1(N2CCCCC2)CCN(Cc2nc(-c3cccs3)no2)CC1", "inhibition": "24.1%"}, {"smiles": "COc1cc(C)ccc1OCCOCCOc1ccc([N+](=O)[O-])cc1", "inhibition": "65.2% (active)"}]}]}
